Mtb FBA inh = Mtb fructose-bisphosphate aldolase inhibition. P9WQA3. purified M. tuberculosis FBA, fluorescence read-out. hit rate 2.3% among 360,000. inhibition, % at 1 µM; in the data active = inhibition above about 27%;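 also: 0% = vehicle and 100% = reference inhibitor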
Target sequence (P9WQA3 whole entry, looked up): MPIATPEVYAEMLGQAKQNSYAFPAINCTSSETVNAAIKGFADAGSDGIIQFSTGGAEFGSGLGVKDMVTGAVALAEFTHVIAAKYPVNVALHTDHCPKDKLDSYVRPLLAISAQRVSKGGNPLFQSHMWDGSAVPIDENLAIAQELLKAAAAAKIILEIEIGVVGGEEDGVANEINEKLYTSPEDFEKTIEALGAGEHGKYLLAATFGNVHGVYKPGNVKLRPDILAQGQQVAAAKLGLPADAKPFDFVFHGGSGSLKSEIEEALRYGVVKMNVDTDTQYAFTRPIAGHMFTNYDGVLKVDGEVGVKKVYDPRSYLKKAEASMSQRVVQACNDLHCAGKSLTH
Rv3671c inh = inhibits the M. tuberculosis serine protease Rv3671c | P9WHR9 | inhibition, % at 5.96 µM | hit rate 0.048% among 320,000 | AID 2606; in the data active = inhibition above about 38%;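 also: extracellular domain of Rv3671c used as enzyme; 0% = enzyme with DMSO and 100% = no enzyme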
GDH-TPI inh = GDH-TPI coupled enzyme inhibition counter-screen; hit rate 1.2% among 360,000; AID 588335; GDH-TPI coupled enzyme counterscreen, NADH absorbance; inhibition, % at 4.8 µM; in the data active = inhibition above about 30%;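 also: 0% = DMSO wells and 100% = wells lacking the enzyme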
Mtb UGM inh = Mtb UDP-galactopyranose mutase inhibition; purified UGM, fluorescence polarization probe displacement; hit rate 0.06% among 320,000; AID 504406; inhibition, % at 10 µM; P9WIQ1; in the data active = inhibition above about 10%, passing the limit was not always enough
FadD28 binding = M. tuberculosis FadD28 bisubstrate binding inhibition; FadD28 bisubstrate probe binding, fluorescence polarization; inhibition, % at 12.5 µM; AID 588549; hit rate 0.22% among 360,000; in the data active = inhibition above about 8.5%, passing the limit was not always enough
Mtb bLac sens = beta-lactam sensitization of Mtb H37Rv | hit rate 0.27% among 330,000 | inhibition, % at 25 µM | M. tuberculosis H37Rv growth with meropenem, percent inhibition; call rule not given here;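 also: growth measured after seven days incubation then overnight dye step; 0% = bacteria only wells and 100% = bacteria with antibiotic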
The depositor's hits bear a star. A selection: hits, their analogues and other compounds. The true share with any hit is near 3.7%.

`COc1ccc(-c2ccc3c(c2)CNCc2cnnn2-3)cc1` gave Mtb FBA inh 115* and FadD28 binding -5.
`N#C/C(=C/C1=C(N2CCOCC2)C(=C/c2ccccc2)/CC1)C(=O)Nc1ccccc1F` gave Mtb FBA inh 0, GDH-TPI inh 6 and FadD28 binding 9.9*.
`COc1ccc(N2C(=O)NC(=O)/C(=C/c3ccc([N+](=O)[O-])s3)C2=O)cc1` gave Mtb FBA inh -1, Rv3671c inh -16, GDH-TPI inh 15, Mtb UGM inh 0, FadD28 binding 35* and Mtb bLac sens 100.
For CSC(=NC(C)c1ccccc1)NS(=O)(=O)c1cccs1 (stereo not drawn) the results were Mtb FBA inh 2, Rv3671c inh 7, GDH-TPI inh 1, Mtb UGM inh -1, FadD28 binding -2 and Mtb bLac sens 4.
Cc1ccc(/C=N\Nc2nc3ccc(Cl)cc3[nH]2)o1 was read as Mtb FBA inh -1, Rv3671c inh 8, GDH-TPI inh 45*, Mtb UGM inh 0, FadD28 binding -3 and Mtb bLac sens 92.
Screening COc1ccc(N2CCN(C(=O)COc3ccc4c(C)cc(=O)oc4c3C)CC2)cc1 returned Mtb FBA inh 3, Rv3671c inh -2, GDH-TPI inh 5, Mtb UGM inh 3, FadD28 binding -3 and Mtb bLac sens 3.
`COC(=O)CC(=O)O[C@H]1C=C[C@@H](NC(=O)OC(C)(C)C)C1` gave Mtb FBA inh 2, GDH-TPI inh 11 and FadD28 binding 1.
For CC(C)CC(=O)O/N=C1\C(=O)N(Cc2ccc(Cl)cc2)c2ccc([N+](=O)[O-])cc21 the results were Rv3671c inh 77*, Mtb UGM inh 0 and Mtb bLac sens -1.
`CCOc1ccc(/C=C/C(=O)N(CC)CC(=O)Nc2ccc3c(c2)OCCO3)cc1OC` gave Mtb FBA inh 5, Rv3671c inh 4, GDH-TPI inh 7, Mtb UGM inh -1, FadD28 binding -4 and Mtb bLac sens 0.
CCCCNC(=O)C1(C)CCCCN1C(=O)c1ccc2c(c1)CCO2 (stereo not drawn) was read as Mtb FBA inh 2, GDH-TPI inh 6 and FadD28 binding -2.
`CCN(CC)c1ccc(C2=NNC(=O)CC2C)cc1[N+](=O)[O-]` (stereo not drawn) gave Mtb FBA inh -6, Rv3671c inh -2, GDH-TPI inh 31*, Mtb UGM inh 1, FadD28 binding -2 and Mtb bLac sens 4.
Screening CN(CCOc1ccccc1)C(=O)CNC(=O)c1ccc(C(C)(C)C)cc1 returned Mtb FBA inh -3, Rv3671c inh -11, GDH-TPI inh 2, Mtb UGM inh -1, FadD28 binding 1 and Mtb bLac sens 4.
Screening COc1ccc(OC)c(-c2cc(-c3cccnc3)nc(N)c2C#N)c1 returned Mtb FBA inh 0, Rv3671c inh -8, GDH-TPI inh 28, Mtb UGM inh 0, FadD28 binding -2 and Mtb bLac sens 1.
Nc1nc2ccccc2n1S(=O)(=O)c1ccccc1 was read as Mtb FBA inh 1, GDH-TPI inh 5 and FadD28 binding -2.
COc1ccc2[nH]cc(/C=C/C(=O)c3ccccc3)c2c1 was read as Mtb FBA inh -2, Rv3671c inh 2, GDH-TPI inh 16, Mtb UGM inh 2, FadD28 binding 0 and Mtb bLac sens 89.
Screening O=C(CN1C(=O)C2C3C=CC(C3)C2C1=O)Nc1ccc(F)cc1 (stereo not drawn) returned Mtb FBA inh 0, Rv3671c inh -8, GDH-TPI inh 5, Mtb UGM inh -3, FadD28 binding 1 and Mtb bLac sens 4.
O=C(O)c1cc(N/N=C/c2ccc(N3CCOCC3)s2)ccc1Cl was read as Mtb FBA inh -3, Rv3671c inh -6, GDH-TPI inh 22, FadD28 binding 45* and Mtb bLac sens 0.
Screening Cc1ccccc1S(=O)(=O)Nc1nc2ccccc2nc1N1CCc2ccccc2C1 returned Mtb FBA inh 11, Rv3671c inh -18, GDH-TPI inh 10, Mtb UGM inh 1, FadD28 binding -1 and Mtb bLac sens -3.
CC[n+]1c(-c2ccccc2)c2cc(N)ccc2c2ccc(N)cc21 was read as Mtb FBA inh -6, GDH-TPI inh 6 and FadD28 binding 15*.
Oc1cccc(Nc2nc(O)c(/C=C3\C=Nc4ccccc43)s2)c1 was read as Mtb FBA inh 5, Rv3671c inh -28, GDH-TPI inh 41*, Mtb UGM inh 2, FadD28 binding -1 and Mtb bLac sens -1.

Assay outcomes (PubChem BioAssay)
